Source: PubChem BioAssay (NCATS)
Inconclusive results are not listed. Calls of active or inactive are those of the source. Calls follow the shape of the dose curve; as a rule, active = well fitted curve in the direction sought with a large enough effect; inconclusive = small, poorly fitted or top-dose-only effect, or another doubt; inactive = no such curve, though single readings can be large; an effect the other way counts as inactive or inconclusive.

Assays:
[1] = Panc-1005 Cancer Cell Toxicity qHTS against the NCATS CANVASS Library (AID 1347349); also: nearly all actives have a fitted effect of over 60% in size
Outline: (§1)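 1000 cells/well; 4 h settle; 11-pnt titration; 72 h, 37 degrees C, 5% CO2; CellTiter-Glo, 15min RT; luminescence read.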

[2] = SW1088 Cancer Cell Toxicity qHTS against the NCATS CANVASS Library (AID 1347350); also: nearly all actives have a fitted effect of over 75% in size
Outline: as §1

[3] = U-118MG Cancer Cell Toxicity qHTS against the NCATS CANVASS Library (AID 1347351)
Outline: as §1

[4] = COV-362 Cancer Cell Toxicity qHTS against the NCATS CANVASS Library (AID 1347352)
Outline: (§2)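 First, 1000 cells go into each well and rest for 4 hours. Next, an 11-point dilution range is pinned in. Plates then incubate 72 hours before CellTiter-Glo addition and luminescence reading.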

[5] = A2780 Cisplatin Sensitive Ovarian Cancer Cell Toxicity qHTS against the NCATS CANVASS Library (AID 1347353); conditions: A2780 ovarian cancer viability, ATPLite luminescence, 72 h; at 15.4 µM (top of the series); also: nearly all actives have a fitted effect of over 60% in size
Outline: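 Cells are plated at 750 per well and rest for 4 hours. Compounds are added across eleven concentrations, and incubated 72 hours before ATP is quantified by luminescence.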

[6] = UWB1.289-WTBRCA1 Cancer Cell Toxicity qHTS against the NCATS CANVASS Library (AID 1347354)
Outline: as §2

[7] = HEK-293 Cancer Cell Toxicity qHTS against the NCATS CANVASS Library (AID 1347355); conditions: HEK-293 viability, CellTiter-Glo luminescence, 72 h; at 15.4 µM (top of the series); also: nearly all actives have a fitted effect of over 65% in size
Outline: as §2

[8] = HPAF-II 24hr Apoptosis Induction qHTS against the NCATS CANVASS Library (AID 1347356)
Outline: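 Cells seeded at 500 per well, then compounds pin-transferred in an 11-point concentration series. After 24 hours at 37 degrees C, Caspase-Glo 3/7 was added and luminescence measured following 15 min at room temperature.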

[9] = HEK293 18hr Apoptosis Induction qHTS against the NCATS CANVASS Library (AID 1347357)
Outline: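 Natural products applied to HEK293 for 18 hr; Caspase-Glo 3/7 readout.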

[10] = HPAF-II 12hr Apoptosis Induction qHTS against the NCATS CANVASS Library (AID 1347358)
Outline: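 Cells plated at 500 per well are dosed with compound and incubated 12 hours at 37 degrees C. Caspase-Glo 3/7 reagent is added and, after 15 min at room temperature, luminescence proportional to caspase activity is measured.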

[11] = HEK293 24hr Apoptosis Induction qHTS against the NCATS CANVASS Library (AID 1347359)
Outline: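 HEK293 cells (500/well, DMEM + 10% FBS) were exposed to compounds in an 11-point series for 24 hours at 37 degrees C, then caspase-3/7 activity was read by Caspase-Glo DEVD luciferase luminescence after 15 min.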

[12] = HPAF-II 18hr Apoptosis Induction qHTS against the NCATS CANVASS Library (AID 1347360)
Outline: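 Luminescent DEVD-substrate signal, proportional to caspase activity, is measured in HPAF-II cells after 18-hour treatment across a concentration series; doxorubicin serves as control.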

[13] = HEK293 12hr Apoptosis Induction qHTS against the NCATS CANVASS Library (AID 1347361)
Outline: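 Luminescent caspase-3/7 signal, proportional to enzyme activity, was recorded from HEK293 cultures in DMEM + 10% FBS treated for 12 hours with titrated natural products (11 points). Doxorubicin (0.1nM - 4uM) served as control.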

[14] = test system: NAD(P)H diaphorase (Clostridium kluyveri); experiment: Diaphorse counterscreen qHTS: Assay Interference Panel against the NCATS CANVASS Library (AID 1347362)
Outline: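 Clostridium kluyveri diaphorase in PBS with 0.01% Tween-20 was preincubated 15 min at room temperature in the dark with compounds (11-point series). Resorufin fluorescence (ex 525/20, em 598/25) was read 5 min after adding resazurin/NADH.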

[15] = target: Luciferin 4-monooxygenase (Photinus pyralis) (UniProt P08659); experiment: Firefly luciferase counterscreen qHTS: Assay Interference Panel against the NCATS CANVASS Library (AID 1347363)
Chain of Luciferin 4-monooxygenase (Photinus pyralis) (P08659 whole entry, looked up): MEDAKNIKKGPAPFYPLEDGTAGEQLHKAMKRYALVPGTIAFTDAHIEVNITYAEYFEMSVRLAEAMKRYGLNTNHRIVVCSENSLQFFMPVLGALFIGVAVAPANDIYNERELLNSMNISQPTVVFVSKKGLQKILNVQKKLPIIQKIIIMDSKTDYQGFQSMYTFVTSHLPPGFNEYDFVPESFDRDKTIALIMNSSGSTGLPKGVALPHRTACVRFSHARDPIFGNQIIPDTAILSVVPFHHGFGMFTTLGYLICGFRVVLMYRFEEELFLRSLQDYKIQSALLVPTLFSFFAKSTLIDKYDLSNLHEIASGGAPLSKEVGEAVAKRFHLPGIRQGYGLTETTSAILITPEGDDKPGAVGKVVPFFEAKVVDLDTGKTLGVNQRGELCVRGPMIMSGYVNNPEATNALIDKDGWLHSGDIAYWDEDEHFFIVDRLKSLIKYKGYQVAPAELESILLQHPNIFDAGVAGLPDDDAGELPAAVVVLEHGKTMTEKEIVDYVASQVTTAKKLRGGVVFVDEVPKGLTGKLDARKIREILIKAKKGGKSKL
Outline: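 Purified P. pyralis luciferase was added to compounds (11-point series) preincubated 15 min at room temperature with substrate containing 0.013 mM D-luciferin and 0.013 mM ATP; luminescence was read after 5 min.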

[16] = KB-8-5-11 Cancer Cell Toxicity qHTS against the NCATS CANVASS Library (AID 1347364); conditions: KB-8-5-11 MDR cells viability, CellTiter-Glo, 72 h; at 15.4 µM (top of the series); also: nearly all actives have a fitted effect of over 75% in size
Outline: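 Terse: KB-8-5-11, 500 cells/well, 72 hr, 37C/5% CO2, 11-pt titration, CellTiter-Glo readout; confirmatory runs ± 1uM tariquidar in medium.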

[17] = SDT Cancer Cell Toxicity qHTS against the NCATS CANVASS Library (AID 1347365);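 also: SDT canine glioma cells 500 per well in 1536 well plates; nearly all actives have a fitted effect of over 60% in size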
Outline: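 Cytotoxicity is measured from cellular ATP: compounds in an 11-point concentration series are pinned onto SDT cells, incubated 72 hr at 37C, then CellTiterGlo is added and luminescence read.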

[18] = KB-3-1 Cancer Cell Toxicity qHTS against the NCATS CANVASS Library (AID 1347366); conditions: KB-3-1 viability, CellTiter-Glo luminescence, 72 h; at 15.4 µM (top of the series); also: nearly all actives have a fitted effect of over 75% in size
Outline: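 Cytotoxicity toward KB-3-1 cells (500/well, DMEM + 10% FBS) was scored by CellTiter-Glo luminescence following 72 hr exposure at 37C, with bortezomib titrated as control.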

[19] = qHTS for ATAD5 Agonist screened against the NCATS CANVASS Library (AID 1347367);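 also: luciferase reporter driven by ATAD5 which rises upon DNA damage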
Outline: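 Genotoxicity was scored as increased ATAD5-luciferase luminescence in HEK293T after 16hr of exposure, with cell viability measured by fluorescence beforehand in the same well.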

[20] = G06 Cancer Cell Toxicity qHTS against the NCATS CANVASS Library (AID 1347368); also: nearly all actives have a fitted effect of over 60% in size
Outline: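 Cells were plated at 500 per well, then compounds were added over an 11-point range. After 72 hr at 37C, CellTiterGlo was added and luminescence measured as ATP content.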

Measured: outcome

C[C@@H]1O[C@@H](OC[C@H]2O[C@@H](Oc3c(-c4ccc(O)c(O)c4)oc4cc(O)cc(O)c4c3=O)[C@H](O)[C@@H](O)[C@@H]2O)[C@H](O)[C@H](O)[C@H]1O
inactive: all assays above
